Source: PubChem BioAssay AID1209 (Sanford-Burnham Center for Chemical Genomics, 2008)
The campaign covered roughly 190,000 compounds. About 810 (0.43%) were called active. Rule as the data show it: active = inhibition above about 50%; inactive = the rest. This excerpt belongs to a sample that is enriched for actives.

What follows are molecules tested against Mannose-6-phosphate isomerase (Homo sapiens) (UniProt P34949) (assay: MPI enzyme activity inhibition – biochemical, fluorescence intensity, coupled assay, primary screen (AID 1209;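 also: plate controls were DMSO vehicle for no effect and wells lacking substrate for full effect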)). Conditions: purified PMI enzyme, at 20 µM, hits give high values.
Mannose-6-phosphate isomerase (Homo sapiens), sequence (P34949 whole entry, looked up): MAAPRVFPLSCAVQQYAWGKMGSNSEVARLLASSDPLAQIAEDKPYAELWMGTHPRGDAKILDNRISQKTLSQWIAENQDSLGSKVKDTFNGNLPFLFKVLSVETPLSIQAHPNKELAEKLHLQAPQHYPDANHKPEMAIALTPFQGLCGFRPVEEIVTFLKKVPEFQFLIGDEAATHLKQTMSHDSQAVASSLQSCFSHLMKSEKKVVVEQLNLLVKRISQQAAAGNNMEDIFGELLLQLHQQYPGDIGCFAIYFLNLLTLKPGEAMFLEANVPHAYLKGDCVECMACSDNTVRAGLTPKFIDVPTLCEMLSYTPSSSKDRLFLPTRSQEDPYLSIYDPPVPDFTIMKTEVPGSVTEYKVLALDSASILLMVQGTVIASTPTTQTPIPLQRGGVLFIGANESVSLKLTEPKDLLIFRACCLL

SMILES | inhibition
C/C(CC(=O)N1CCN(C=O)CC1)=N\NC(=O)c1cc2ccccc2cc1O | 84.9% (active)
Cc1ccc(C)c(NC(=O)CSc2ccc(-c3ccco3)nn2)c1 | 8.2% (inactive)
O=C(CCCN1C(=O)/C(=C/c2ccccc2)SC1=S)Nc1cccc(O)c1 | 13% (inactive)
CC1CCCC/C1=N\NC(=S)Nc1ccccc1 (centres undefined) | -33.2% (inactive)
CCc1ccc(N2CCCn3c2nc2c3c(=O)n(CCN3CCOCC3)c(=O)n2C)cc1 | -10.4% (inactive)
COc1ccc(CCN2CC(C#N)=C3c4cc(OC)c(OC)cc4CCN3C2)cc1OC | 18.8% (inactive)
C/C(=N\NC(=O)c1nn(C)c(C)c1Br)c1ccc(NC(=O)c2ccccc2F)cc1 | -0.9% (inactive)
COc1ccc(/C=N/N(Cc2ccccc2)c2ccccc2)cc1O | 16.7% (inactive)
On1nnc2ccc3ccccc3c21 | -9.6% (inactive)
CC(C)(C)N(CC#CCC(O)(c1ccccc1)C1CCCC1)CCO (centres undefined) | 30.4% (inactive)
O=C(C1CCN(S(=O)(=O)c2cccc3nsnc23)CC1)N1CCn2c1nc1ccccc12 | 8.5% (inactive)
Oc1oc(C=Nc2ccc(F)cc2F)c2ccccc12 | -80.8% (inactive)
Oc1c(CN2CCOCC2)ccc2ccccc12 | 50.8% (active)
CCOc1cc(S(=O)(=O)N2CCCC2)ccc1Cl | -1.7% (inactive)
CCNc1ccc(C(=O)OCC(=O)NCCN2C(=O)CSC2=O)cc1[N+](=O)[O-] | -6.6% (inactive)
O=[N+]([O-])c1cc2c(c(CSc3nnnn3-c3ccc(O)cc3)c1)OCOC2 | 26.2% (inactive)
CCC(=O)NC(=S)Nc1ccc(NC(=O)COc2ccc(Cl)cc2Cl)cc1 | 5.1% (inactive)
O=C(CSc1nc2ccccc2s1)CSc1nc2ccccc2s1 | 7.7% (inactive)
Cc1ccc(N=Cc2ccc(O)cc2O)cc1F | 9.4% (inactive)
O=C(Nc1ccccc1N1CCOCC1)c1cc(-c2ccncc2)nc2ccccc12 | 4.3% (inactive)
COc1ccc(-n2c(=S)[nH]c3sc4c(c3c2=O)CCc2ccccc2-4)cc1 | 57.8% (active)
COC1=C(N)C(=O)c2nc(-c3nc(C(=O)O)c(C)c(-c4ccc(OC)c(OC)c4O)c3N)ccc2C1=O | 56% (active)
CC(C)CN(CC(C)C)S(=O)(=O)N1CCC(C(=O)NCc2ccc(F)cc2)CC1 | 2.6% (inactive)

SMILES | inhibition
Cc1nc2cc3c(cc2c(C)c1C(=O)OC(C)C)OCO3 | -5.2% (inactive)
N=C1C=CC=C2C1=NC1(CCCCC1)N2O | 72.2% (active)
COc1ccc(C(c2sc3nc(C)nn3c2O)N2CCCCC2)cc1 (centres undefined) | -1.5% (inactive)
O=C(Nc1cccc(O)c1)c1noc2c1CCCCC2 | -1.4% (inactive)
O=C(Cn1cncn1)NCCCc1ccccc1 | 4.2% (inactive)
O=C(/C=C/c1ccc(O)c(O)c1)c1ccc(S(=O)(=O)N2CCCCCC2)cc1 | 66% (active)
O=S(=O)(c1ccc2c(c1)oc1ccccc12)N1CCOCC1 | 9.1% (inactive)
Cc1ccc2[nH]c(=O)c(CN(CC3CCCO3)C(=S)NCc3ccco3)cc2c1 (centres undefined) | 17.8% (inactive)
CC1(C)CC(CCC(=O)Nc2ccc(S(N)(=O)=O)cc2)C(=O)O1 (centres undefined) | -3.1% (inactive)
c1ccc(Cc2nnc3n2N=C(c2ccccc2)CS3)cc1 | 13.3% (inactive)
Cc1cccc(NC(=O)C2CCN(S(=O)(=O)c3c(C)noc3/C=C/c3ccco3)CC2)n1 | -3.8% (inactive)
O=C1CCC([N+](=O)[O-])C(c2cccc(Br)c2)N1 (centres undefined) | -1% (inactive)
CC1(C)Cc2nc3sc4c(=O)n(Cc5ccccc5)cnc4c3cc2CS1 | -8.6% (inactive)
CCOC(=O)c1sc(=S)n(-c2ccccc2)c1N | -2.1% (inactive)
CS(=O)(=O)c1ccc2nc(NC(=O)CCC(=O)c3cccs3)sc2c1 | -8.5% (inactive)
Cc1sc(NC(=O)COc2ccccc2)c(C#N)c1C | 58.3% (active)
Cc1nccn1CC(=O)N/N=C/c1ccc(O)c(O)c1 | 64.4% (active)
Cc1ccc(S(=O)(=O)O/N=C2\CCCc3ccccc32)cc1 | 9.6% (inactive)
CCCCNC(=O)CCC(=O)NNc1nc2ccccc2c2nc(C)nn12 | 6.3% (inactive)
COC(=O)c1ccc(OC)cc1OCC(=O)N1CCN(c2ccc(F)cc2)CC1 | 13.1% (inactive)
CCOC(=O)c1cnc(/N=C/N(C)C)s1 | 2.3% (inactive)
Cc1ccc(C)c(NC(=S)Nc2cccnc2)c1 | -7% (inactive)
Cn1c(C(C#N)C(=O)Cc2cccc3ccccc23)nc2ccccc21 (centres undefined) | -7.2% (inactive)

SMILES | inhibition
Fc1ccc(-c2nn3c(C4COc5ccccc5O4)nnc3s2)cc1 (centres undefined) | 7.6% (inactive)
Cc1ccc(-c2nc3ncccc3o2)cc1NC(=O)COc1ccccc1 | 3.5% (inactive)
Cc1nn(C)c(C)c1C1C(C#N)=C(N)OC2=C1C(=O)CC(C)(C)C2 (centres undefined) | -1.4% (inactive)
CCN(CC)CCN(C(=O)c1ccc([N+](=O)[O-])cc1)c1nc2ccc(OC)cc2s1 | 1.1% (inactive)
O=C(COC(=O)c1cccc(Cl)c1)Nc1cc(Cl)ccc1Oc1ccccc1 | 18.8% (inactive)
COCCN(CCOC)c1nc(N)c2c(N)nc3c(c2c1C#N)CC(=O)N3Cc1ccc(Cl)cc1 | 20.6% (inactive)
c1ccc(Cc2nn3c(COc4ccccc4)nnc3s2)cc1 | 53.1% (active)
COC(=O)c1cc(=O)nc2sc(-c3cccs3)nn12 | 7.5% (inactive)
COC(=O)C1=C(C(=O)OC)SC2(S1)C(C(=O)OC)=C(C(=O)OC)SC1=C2c2cccc(C)c2NC1(C)C | 24.5% (inactive)
CC(=O)N1CCc2c(sc(NC(=O)c3ccc4c(c3)OCCO4)c2C#N)C1 | 18.2% (inactive)
Cc1ccc(NC(=S)C2=C(O)c3sccc3N(C)S2(=O)=O)cc1 | 56.1% (active)
COc1cc(CNc2ccc(N3CCCC3)cc2)ccc1OCc1ccccc1 | 86.4% (active)
COC(=O)c1c(-c2cccc(OC)c2)csc1N | 30% (inactive)
CC(=O)Nc1ccccc1C(=O)C(=O)Nc1ccc(C)c(F)c1 | 19.9% (inactive)
COc1cc2c(C#N)c(N3CCCCC3)nc(N)c2c(N)n1 | 66.7% (active)
S=C(Nc1ccc2cn[nH]c2c1)Nc1ccc(Cl)cc1Cl | 55.6% (active)
Cc1cc2cc(CN(CC3CCCO3)C(=S)NCc3ccco3)c(=O)[nH]c2cc1C (centres undefined) | 9% (inactive)
COC(=O)c1c(NC(=O)C2CC=CCC2C(=O)O)sc(C(N)=O)c1C (centres undefined) | 7.3% (inactive)
COCc1[nH]nc2c1C(c1ccc(OC)cc1)C(C#N)=C(N)O2 (centres undefined) | 21.3% (inactive)
COc1cc(/C=C(\C#N)c2nc3ccc(C)cc3[nH]2)cc([N+](=O)[O-])c1O | 46.2% (inactive)
Cc1cc(Cl)ccc1N=C1N=C(N)c2ccccc21 | 9.1% (inactive)
Cc1cccc(CSc2nc(N)c(C#N)c(-c3cccs3)c2C#N)c1 | 6.6% (inactive)
CCCCc1nc(Cl)c(C#N)c2c1CSC(C)(C)C2 | 13.1% (inactive)
